In PubChem BioAssay AID1159580 (chemical genetic matrix, 2015):
Out of some 5,500 compounds screened, about 2,000 (36%) were called active. About 18% were inconclusive and are not listed. Cut-off read from the data, not from the text of the source: active = normalized growth mostly below about 0.91 (no sharp cut-off); inconclusive = no clear call, values can overlap the other calls; inactive = mostly above about 0.92. The list shows a part of the results.

Assay: chemical genetic growth profiling, strain panel (AID 1159580);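 note: tested at 20 µM; growth read once vehicle control cultures reached saturation at 30 °C; 1 = growth at the plate median or of vehicle wells; lower values mean less growth of the strain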
Conditions: growth OD

Measured: normalized growth

CN=C(N)NCCCC(N)C(=O)O (stereo unspecified)
inactive: S. cerevisiae deletion strains, locus YAL013W, strain DEP1, active compounds read low 1.02 | S. cerevisiae deletion strains, locus YBR021W, strain FUR4, active compounds read low 1.03 | S. cerevisiae deletion strains, locus YBR229C, strain ROT2, active compounds read low 1.01 | S. cerevisiae deletion strains, locus YCL029C, strain bik1, active compounds read low 0.996 | S. cerevisiae deletion strains, locus YDL035C, strain GPR1, active compounds read low 1.04 | S. cerevisiae deletion strains, locus YDL074C, strain BRE1, active compounds read low 1.05 | S. cerevisiae deletion strains, locus YDL101C, strain DUN1, active compounds read low 1.03 | S. cerevisiae deletion strains, locus YDL134C, strain PPH21, active compounds read low 1.01 | S. cerevisiae deletion strains, locus YDL185W, strain tfp1, active compounds read low 1.02 | S. cerevisiae deletion strains, locus YDL192W, strain arf1, active compounds read low 1.01 | S. cerevisiae deletion strains, locus YDR101C, strain arx1, active compounds read low 1.01 | S. cerevisiae deletion strains, locus YDR150W, strain NUM1, active compounds read low 1.02 | S. cerevisiae deletion strains, locus YDR162C, strain NBP2, active compounds read low 1.03 | S. cerevisiae deletion strains, locus YDR318W, strain mcm21, active compounds read low 1.04 | S. cerevisiae deletion strains, locus YDR388W, active compounds read low 0.993 | S. cerevisiae deletion strains, locus YDR502C, strain sam2, active compounds read low 1.01 | S. cerevisiae deletion strains, locus YEL061C, strain CIN8, active compounds read low 1.01 | S. cerevisiae deletion strains, locus YER110C, active compounds read low 0.997 | S. cerevisiae deletion strains, locus YER155C, strain BEM2, active compounds read low 1.01 | S. cerevisiae deletion strains, locus YER167W, strain BCK2, active compounds read low 1.05 | S. cerevisiae deletion strains, locus YGL078C, strain dbp3, active compounds read low 1.01 | S. cerevisiae deletion strains, locus YGL086W, strain mad1, active compounds read low 1.03 | S. cerevisiae deletion strains, locus YGL248W, strain PDE1, active compounds read low 1.01 | S. cerevisiae deletion strains, locus YGR078C, strain PAC10, active compounds read low 1.04 | S. cerevisiae deletion strains, locus YGR135W, strain pre9, active compounds read low 1.02 | S. cerevisiae deletion strains, locus YGR229C, strain SMI1, active compounds read low 1.05 | S. cerevisiae deletion strains, locus YGR252W, strain gcn5, active compounds read low 1.17 | S. cerevisiae deletion strains, locus YHR030C, strain SLT2, active compounds read low 1.01 | S. cerevisiae deletion strains, locus YHR079C, strain IRE1 (second series), active compounds read low 0.995 | S. cerevisiae deletion strains, locus YHR094C, strain hxt1, active compounds read low 0.986 | S. cerevisiae deletion strains, locus YHR129C, strain ARP1, active compounds read low 1.01 | S. cerevisiae deletion strains, locus YHR200W, strain rpn10, active compounds read low 1.02 | S. cerevisiae deletion strains, locus YIL066C, strain RNR3, active compounds read low 1.03 | S. cerevisiae deletion strains, locus YIL073C, strain SPO22, active compounds read low 1.09 | S. cerevisiae deletion strains, locus YIL125W, strain kgd1, active compounds read low 1.01 | S. cerevisiae deletion strains, locus YIR030C, strain dcg1, active compounds read low 0.997 | S. cerevisiae deletion strains, locus YJL095W, strain BCK1, active compounds read low 1.02 | S. cerevisiae deletion strains, locus YJL134W, strain LCB3, active compounds read low 1.02 | S. cerevisiae deletion strains, locus YJL168C, strain set2, active compounds read low 0.987 | S. cerevisiae deletion strains, locus YJL187C, strain SWE1 (second series), active compounds read low 1.02 | S. cerevisiae deletion strains, locus YJR043C, strain POL32, active compounds read low 1.06 | S. cerevisiae deletion strains, locus YJR075W, strain HOC1, active compounds read low 1.07 | S. cerevisiae deletion strains, locus YKL009W, strain mrt4, active compounds read low 1.03 | S. cerevisiae deletion strains, locus YKL068W, active compounds read low 1.01 | S. cerevisiae deletion strains, locus YKL085W, strain MDH1 (second series), active compounds read low 1.03 | S. cerevisiae deletion strains, locus YKL085W, strain MDH1, active compounds read low 1.03 | S. cerevisiae deletion strains, locus YKL190W, strain CNB1, active compounds read low 1.02 | S. cerevisiae deletion strains, locus YKR001C, strain vps1, active compounds read low 1.02 | S. cerevisiae deletion strains, locus YLR039C, strain RIC1, active compounds read low 1.07 | S. cerevisiae deletion strains, locus YLR058C, strain SHM2, active compounds read low 1.02 | S. cerevisiae deletion strains, locus YLR102C, strain apc9, active compounds read low 0.986 | S. cerevisiae deletion strains, locus YLR262C, strain YPT6, active compounds read low 1.1 | S. cerevisiae deletion strains, locus YLR268W, strain sec22, active compounds read low 1.01 | S. cerevisiae deletion strains, locus YLR330W, strain CHS5, active compounds read low 1.01 | S. cerevisiae deletion strains, locus YLR342W, strain FKS1 (second series), active compounds read low 1.09 | S. cerevisiae deletion strains, locus YLR371W, strain rom2, active compounds read low 0.975 | S. cerevisiae deletion strains, locus YLR418C, strain cdc73, active compounds read low 1.01 | S. cerevisiae deletion strains, locus YML016C, strain PPZ1, active compounds read low 1.02 | S. cerevisiae deletion strains, locus YML032C, strain rad52, active compounds read low 1.05 | S. cerevisiae deletion strains, locus YML124C, strain tub3, active compounds read low 1.01 | S. cerevisiae deletion strains, locus YMR078C, strain ctf18, active compounds read low 1 | S. cerevisiae deletion strains, locus YMR223W, strain ubp8, active compounds read low 1.04 | S. cerevisiae deletion strains, locus YMR263W, strain SAP30, active compounds read low 1.04 | S. cerevisiae deletion strains, locus YMR307W, strain GAS1, active compounds read low 1.14 | S. cerevisiae deletion strains, locus YNL067W, strain RPL9B, active compounds read low 1.02 | S. cerevisiae deletion strains, locus YNL128W, strain TEP1, active compounds read low 1.03 | S. cerevisiae deletion strains, locus YNL153C, strain GIM3, active compounds read low 1.03 | S. cerevisiae deletion strains, locus YNL233W, strain BNI4, active compounds read low 1.03 | S. cerevisiae deletion strains, locus YNL250W, strain rad50, active compounds read low 1.02 | S. cerevisiae deletion strains, locus YNL271C, strain bni1, active compounds read low 1.01 | S. cerevisiae deletion strains, locus YNL298W, strain CLA4, active compounds read low 1.04 | S. cerevisiae deletion strains, locus YNL307C, strain MCK1, active compounds read low 1.02 | S. cerevisiae deletion strains, locus YNL322C, strain KRE1, active compounds read low 1.02 | S. cerevisiae deletion strains, locus YNR052C, strain pop2, active compounds read low 1 | S. cerevisiae deletion strains, locus YOL006C, strain TOP1, active compounds read low 1.05 | S. cerevisiae deletion strains, locus YOL012C, strain htz1 1.01 | S. cerevisiae deletion strains, locus YOL147C, strain pex11, active compounds read low 0.995 | S. cerevisiae deletion strains, locus YOR061W, strain CKA2, active compounds read low 1.02 | S. cerevisiae deletion strains, locus YOR069W, strain VPS5, active compounds read low 1.01 | S. cerevisiae deletion strains, locus YOR136W, strain idh2, active compounds read low 1.02 | S. cerevisiae deletion strains, locus YOR144C, strain elg1, active compounds read low 1.01 | S. cerevisiae deletion strains, locus YOR184W, strain ser1, active compounds read low 1.07 | S. cerevisiae deletion strains, locus YOR316C, strain cot1, active compounds read low 0.99 | S. cerevisiae deletion strains, locus YPL055C, strain LGE1, active compounds read low 1.1 | S. cerevisiae deletion strains, locus YPL241C, strain CIN2, active compounds read low 1.02 | S. cerevisiae deletion strains, locus YPR119W, strain clb2, active compounds read low 0.984 | S. cerevisiae deletion strains, locus YPR141C, strain kar3, active compounds read low 1.02 | S. cerevisiae deletion strains, locus YPR163C, strain tif3, active compounds read low 1 | S. cerevisiae deletion strains, locus YPR167C, strain met16, active compounds read low 1.01 | S. cerevisiae deletion strains, strain wtn01, active compounds read low 0.994 | S. cerevisiae strains, strain wild type, active compounds read low 1.03
